Data on 30 compounds can be found in PubChem BioAssay (EPA / NIEHS).

Inconclusive results are not listed. Activity calls are given as the source filed them. The calls were made as follows: active = hit-call score of the fitted dose curve at least 0.9, where 1 is the maximum; inconclusive = response in the unintended direction; inactive = score below 0.9.

Experiment [1] in a line: ACEA_AR_agonist_AUC_viability: ACEA Biosciences xCELLigence Real-Time Cell Analysis on Androgen Receptor Agonism for Viability (AID 2283775).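 As to AC50: viability read 80 hours after compound addition.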 The procedure, abridged: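 Read-out is area under the impedance curve at 80 h post-dose in 22Rv1 cells, with DMSO as baseline and signal loss taken as reduced viability. Compounds ran in duplicate from 100 uM final.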
A short description of experiment [2]: ACEA_AR_antagonist_AUC_viability: ACEA Biosciences xCELLigence Real-Time Cell Analysis on Androgen Receptor Antagonism for Viability (AID 2283776).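 Also: 22Rv1 human prostate cancer cells growing on impedance electrode plates; area under impedance growth curve at 80 h after dosing as viability; hits lower the growth signal relative to DMSO meaning cytotoxicity.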 In short, it runs like this:
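22Rv1 prostate cells, continuous dosing up to 100 uM final (0.5% DMSO max), duplicate plates. Growth measured by impedance; AUC at 80 h, loss of signal vs DMSO.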

Take `CCNc1nc(NC(C)C)nc(SC)n1`: the compound was classed as inactive in experiment [1] and in experiment [2].

On to `Cc1cccc([N+](=O)[O-])c1`, for which the compound was classed as inactive in experiment [1] and in experiment [2].

`O=S(=O)(O)C(F)(F)C(F)(F)C(F)(F)C(F)(F)C(F)(F)C(F)(F)F`: the compound was called inactive in experiment [1] and in experiment [2]. With `O=C(O)C(F)(F)C(F)(F)C(F)(F)C(F)(F)C(F)(F)F`, the compound was classed as inactive in experiment [2].

Regarding `ClC1=C(Cl)[C@]2(Cl)[C@@H]3[C@@H](Cl)[C@H]4O[C@H]4[C@@H]3C1(Cl)C2(Cl)Cl`, the outcome in experiment [1] was inactive. For the same compound, the half-maximal activity concentration (AC50) in experiment [2] is 68.9 µM (active).

As to `C=CC(=O)NCNC(=O)C=C`, the outcome in experiment [1] and in experiment [2] was inactive. For the compound `COc1ccc(O)c(C(C)(C)C)c1`, the half-maximal activity concentration (AC50) in experiment [1] was 81.3 µM (active); in experiment [2], 71 µM (active). As to `CCSC(=O)N(CC)C1CCCCC1`, the call in experiment [2] was inactive. On to `CCC(C)(c1ccc(O)cc1)c1ccc(O)cc1`, for which the results for the AC50 in experiment [1] and in experiment [2] were 50 µM (active) and 42.4 µM (active), respectively. As for `O=S(=O)(O)C(F)(F)C(F)(F)C(F)(F)C(F)(F)F`, the call in experiment [1] and in experiment [2] was inactive.

In the case of `c1ccc(-c2ccccc2)cc1`, the outcome in experiment [1] and in experiment [2] was inactive. As for `CCOP(=S)(OCC)SCSC(C)(C)C`, the concentration at half-maximal activity (AC50) in experiment [1] is 82.5 µM (active); in experiment [2], 59.6 µM (active). Take `Nc1ccc(-c2ccc(N)cc2)cc1`: the compound was classed as inactive in experiment [2].

For the compound `CC1=C2C[C@H]3[C@@H](CC=C4C[C@@H](O)CC[C@@]43C)[C@@H]2CC[C@]12O[C@@H]1C[C@H](C)CN[C@H]1[C@H]2C`, the outcome in experiment [1] and in experiment [2] was inactive. For `Oc1c(Cl)c(Cl)c(Cl)c(Cl)c1Cl`, the results for the half-maximal activity concentration (AC50) in experiment [1] and in experiment [2] were 15.2 µM (active) and 29.5 µM (active), respectively.

`Clc1ccc(Cl)cc1`: the outcome in experiment [1] and in experiment [2] was inactive. As for `CO/C=C(/C(=O)OC)c1ccccc1COc1cccc(C(F)(F)F)n1`, the AC50 in experiment [1] and in experiment [2] was 50 µM (active) throughout. Consider `CCCN(CCC)N=O`, for which the compound was called inactive in experiment [1] and in experiment [2]. Turning to `O=C(O)C(F)(F)C(F)(F)C(F)(F)C(F)(F)C(F)(F)C(F)(F)C(F)(F)C(F)(F)C(F)(F)F`, the concentration at half-maximal activity (AC50) in experiment [1] was 71.7 µM (active); in experiment [2], 67.3 µM (active). In the case of `CCC(C)c1cc([N+](=O)[O-])cc([N+](=O)[O-])c1O` (stereo not given), the AC50 was 12.7 µM (active) in experiment [1] and 12 µM (active) in experiment [2]. With `ClC1=C(Cl)[C@]2(Cl)[C@@H]3[C@@H]4C[C@@H]([C@H]5O[C@@H]45)[C@@H]3[C@@]1(Cl)C2(Cl)Cl`, the AC50 in experiment [1] and in experiment [2] was 50 µM (active) each time. As to `NS(=O)(=O)C(F)(F)C(F)(F)C(F)(F)C(F)(F)C(F)(F)C(F)(F)C(F)(F)C(F)(F)F`, the half-maximal activity concentration (AC50) in experiment [2] is 59.4 µM (active). As for `O=C(N[C@H]1CN2CCC1CC2)c1cc2ccoc2cn1`, the call in experiment [1] and in experiment [2] was inactive. `CCCCCCCCCC[N+](C)(C)CCCCCCCCCC`: the AC50 in experiment [1] was 3.81 µM (active); in experiment [2] it was 6.84 µM (active).

Take `O=NN(c1ccccc1)c1ccccc1`: the compound was called inactive in experiment [1] and in experiment [2]. Turning to `ClC1=C(Cl)[C@]2(Cl)[C@@H]3[C@H]4C[C@H]([C@@H]5O[C@H]45)[C@@H]3[C@@]1(Cl)C2(Cl)Cl`, the concentration at half-maximal activity (AC50) in experiment [1] is 24.1 µM (active); in experiment [2] it was 22.5 µM (active).

With `CCCCCCCCCc1ccc(O)cc1`, the AC50 in experiment [1] is 22.9 µM (active); in experiment [2], 19.1 µM (active). Take `CCCCCCOC(=O)c1ccccc1C(=O)OCCCCCC`: the half-maximal activity concentration (AC50) in experiment [1] was 43.5 µM (active); in experiment [2] it was 50 µM (active). The like results for `CC(C)C(=O)OCC(C)(C)C(OC(=O)C(C)C)C(C)C` (stereo not given) were, in that order, 75 µM (active) and 90.1 µM (active). Regarding `Nn1cnnc1`, in experiment [2], the compound was called inactive.

A word on the AC50: it is the concentration giving half of the maximal activity seen.
